A selection: hits, their analogues and other compounds. The true share with any hit is near 21%.
NS1 function inh: influenza NS1 inhibition; AID 2326; Potency, µM (highest dose often 46.1 µM), for the others: at the top dose activity, positive = more growth; 270,000 tested, 0.4% active; calls by dose curve; further: potency means the concentration at half of the fitted maximal effect; actives are rising curves; nearly all actives have a fitted effect of over 50% in size
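Compounds were scored for reversing the slow growth caused by influenza A NS1 in S. cerevisiae, measured by optical density at 600 nm. Assay medium contained 2% galactose at pH 6.0; NS1-free yeast of the same strain were the positive control.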
Shiga toxin inh: Shiga toxin inhibition; Vero cells, Shiga toxin protein synthesis inhibition reporter; 290,000 tested, 9.2% active; inhibition, % at 38.7 µM; AID 2315; in the data active means inhibition mostly above about 28%, no sharp cut-off; inactive means mostly below about 43%; further: 0% is about no effect
Pf growth 48h: P. falciparum growth inhibition at 48 hours (one generation); Potency, µM (highest dose often 28.7 µM), for inactives: top-dose activity change, negative = inhibition, most hits filed as inhibitors; 310,000 tested, 5.9% active; P. falciparum luciferase growth in erythrocytes, 48 h; further: potency means the concentration at half of the fitted maximal effect; on the % scale 0 is the no-effect control and ±100 the full control effect
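Cell-based growth assay: transgenic P. falciparum expressing firefly luciferase, cultured in red cells within RPMI 1640 containing 0.5% w/v Albumax, 24 mM bicarbonate and gentamycin. A drop in luciferase activity indicates inhibition.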
Pf growth 96h: inhibits malaria parasite growth, 96 h; P. falciparum luciferase reporter growth, 96 h; Potency, µM (top dose mostly 28.7 µM), for inactives: at the top dose activity change, negative = inhibition, actives largely listed as inhibitors; 320,000 tested, 6.9% active; further: potency means the concentration at half of the fitted maximal effect; on the % scale 0 is the no-effect control and ±100 the full control effect
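Two-generation exposure (96 h) targets delayed-death phenotype. Reporter parasites carrying integrated firefly luciferase, in red cells at 2% hematocrit and 0.05% parasitemia final, kept at 37 C, 5% CO2; luminescence loss indicates inhibition.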
CHX counter: counter-screen hit for Shiga toxin inhibitors, cycloheximide; cell reporter, cycloheximide protein synthesis inhibition counterscreen; max response, %; 300,000 tested, 12% active; AID 2314; in the data active means max response mostly above about 13%, no sharp cut-off; inactive means mostly below about 14%; further: read at 38.3 µM for the half of the compounds with a filed dose; 0% is about no effect
Active calls of the source: *. Unless noted, the call rests on the fitted dose curve; in most records, active means well fitted inhibition curve with a large enough effect; inconclusive means small, poorly fitted or top-dose-only effect, or another doubt; inactive means no such curve, though single readings can be large or run the other way.

`C=C1C=CS(=O)(=O)N(C(CC(C)C)C(=O)OC)C1` (stereo not drawn) gave Shiga toxin inh -7 and CHX counter 11.
Cc1ccc(-c2cc(C(=O)N/N=C/c3c[nH]c4ccccc34)[nH]n2)cc1 was read as NS1 function inh -1%, Shiga toxin inh 51*, Pf growth 48h -3%, Pf growth 96h -12% and CHX counter 47*.
`Cc1ccc(C)c(N(CC(=O)Nc2ccc(-c3nc4ccc(C)cc4s3)cc2)S(C)(=O)=O)c1` gave NS1 function inh -3%, Shiga toxin inh 80*, Pf growth 48h inconclusive, Pf growth 96h 35% and CHX counter 28*.
Screening O=C(CCN1CCN(c2ccccc2)CC1)Nc1ccccc1F returned NS1 function inh -8%, Shiga toxin inh 5, Pf growth 48h 2%, Pf growth 96h 8% and CHX counter -2.
`O=C(O)/C=C/C(=O)Nc1ccccc1-c1ccccc1` gave NS1 function inh 0%, Shiga toxin inh -10, Pf growth 48h -2%, Pf growth 96h 149% and CHX counter 4.
For COc1ccccc1CNC(=O)c1ccc(-c2ccccc2Cl)o1 the results were NS1 function inh -59%, Shiga toxin inh 33, Pf growth 48h -25%, Pf growth 96h 10µM* and CHX counter 23.
COc1cc(C2NC(=O)C(C#N)=C(Nc3cccc(C)c3)S2)ccc1O (stereo not drawn) was read as NS1 function inh -4%, Shiga toxin inh 12, Pf growth 48h inconclusive, Pf growth 96h -1% and CHX counter -2.
`O=C(NCc1ccco1)c1ccc(-c2ccc(Cl)cc2)o1` gave Shiga toxin inh 78*, Pf growth 48h 7%, Pf growth 96h -14% and CHX counter 37*.
For O=C(Nc1ccc(Cl)cn1)C1CCN(c2ncnc3c2nc2n3CCCCC2)CC1 the results were NS1 function inh -12%, Shiga toxin inh 9, Pf growth 48h 10%, Pf growth 96h inconclusive and CHX counter 3.
Screening CCCCNC(=O)Cn1c(=O)c2c(ncn2CCC(C)C)n(Cc2ccccc2)c1=O returned NS1 function inh -12%, Shiga toxin inh -1, Pf growth 48h inconclusive, Pf growth 96h 2.3µM* and CHX counter -5.
Screening CCCCn1c(N)c(N(CCOC)C(=O)c2cc(Cl)nc3ccccc23)c(=O)[nH]c1=O returned Pf growth 48h -9% and Pf growth 96h inconclusive.
CCOc1ccc(N2C(=O)C3ON(C)C(c4ccc([N+](=O)[O-])cc4)C3C2=O)cc1 (stereo not drawn) was read as NS1 function inh -3%, Shiga toxin inh -5, Pf growth 48h 5%, Pf growth 96h 17% and CHX counter 2.
CCSc1ccc(C(=O)Nc2ccc(Br)cn2)cc1[N+](=O)[O-] was read as Shiga toxin inh 20, Pf growth 48h 20%, Pf growth 96h -13% and CHX counter 7.
Screening Cc1nn2c(=O)c(NC(=O)c3ccc(Cl)cc3)cnc2s1 returned Shiga toxin inh 52*, Pf growth 48h 4%, Pf growth 96h 17% and CHX counter 36*.
`Cc1ccc(-n2nnnc2CS(=O)(=O)c2ccccc2)c(C)c1` gave NS1 function inh 0%, Shiga toxin inh -16, Pf growth 48h 15%, Pf growth 96h 72% and CHX counter -2.
`O=C(NCc1ccco1)c1ccc(-c2ccccc2Cl)o1` gave Shiga toxin inh 49, Pf growth 48h 11%, Pf growth 96h -29% and CHX counter 43*.
`Cn1cccc1/C=C(\C#N)C(N)=S` gave NS1 function inh 4%, Shiga toxin inh 2, Pf growth 48h 8%, Pf growth 96h inconclusive and CHX counter -1.
O=C(N/N=C/c1c[nH]c2ccccc12)c1cc(-c2ccc(-c3ccccc3)cc2)n[nH]1 was read as NS1 function inh 24%, Shiga toxin inh 54*, Pf growth 48h inconclusive, Pf growth 96h 192% and CHX counter 35*.
`Cc1ccc(N(CC(=O)Nc2ccc(-c3nc4ccc(C)cc4s3)cc2)S(C)(=O)=O)cc1` gave NS1 function inh -3%, Shiga toxin inh 117*, Pf growth 48h 193%, Pf growth 96h 82% and CHX counter 58*.
`O=C(COC(=O)c1ccccc1Sc1ccc(C(F)(F)F)cc1[N+](=O)[O-])NC(=O)NC1CCCC1` gave NS1 function inh 14%, Shiga toxin inh 14, Pf growth 48h -1%, Pf growth 96h -3% and CHX counter 4.
Screening Cc1ccc(S(=O)(=O)Cc2nnnn2-c2ccccc2)cc1 returned NS1 function inh 4%, Shiga toxin inh -6, Pf growth 48h -4%, Pf growth 96h 6.6µM* and CHX counter -4.
`O=C(NCc1cccc(F)c1)C1CCC(=O)N(CC2CCCCC2)C1` (stereo not drawn) gave NS1 function inh -5%, Shiga toxin inh -21, Pf growth 48h 11%, Pf growth 96h 7% and CHX counter -1.
Screening Cn1c(/C=C(\C#N)C(N)=S)ccc1-c1ccc(Br)cc1 returned NS1 function inh 5%, Shiga toxin inh 27, Pf growth 48h inconclusive, Pf growth 96h inconclusive and CHX counter 15*.
`Cc1c(NC(=O)c2ccc(S(=O)(=O)N3CCOCC3)cc2)cccc1[N+](=O)[O-]` gave Pf growth 48h -28% and Pf growth 96h 7%.
`CCC(C)Oc1ccccc1C1CC(=O)NC2=C1C(=O)CCC2` (stereo not drawn) gave NS1 function inh -4%, Shiga toxin inh -26, Pf growth 48h inconclusive, Pf growth 96h inconclusive and CHX counter -2.
Screening CCC(=O)Nc1ccc(-c2nnc(SCc3ccc(C(=O)Nc4nccs4)cc3)n2CC)cc1 returned NS1 function inh inconclusive, Shiga toxin inh 103, Pf growth 48h 7.4µM*, Pf growth 96h 5% and CHX counter 9.
For CCCC(c1nnnn1CS(=O)(=O)c1ccc(C)cc1)N1CCN(c2ccccc2)CC1 (stereo not drawn) the results were NS1 function inh -10%, Shiga toxin inh -9, Pf growth 48h 12µM*, Pf growth 96h 0% and CHX counter -2.
For CCN1C(=O)/C(=C/c2ccc(C)o2)N(C)C1=S the results were NS1 function inh -47%, Shiga toxin inh 11, Pf growth 48h 35%, Pf growth 96h -18% and CHX counter 16*.
Screening CC(C)Cn1cnc2c1c(=O)n(CC(=O)NC(=O)NC(C)(C)C)c(=O)n2Cc1ccccc1 returned NS1 function inh 10%, Shiga toxin inh -7, Pf growth 48h 2.9µM*, Pf growth 96h inconclusive and CHX counter 12.
Screening CC(=O)c1cn(-c2ccc(Cl)cc2)c(=O)n(Cc2ccc(Br)cc2)c1=O returned Shiga toxin inh 16, Pf growth 48h inconclusive, Pf growth 96h 2% and CHX counter -5.
